Assay [1] relates to Wnt5a (protein binding on small-molecule microarray). Kind of assay: small molecules binding Wnt5a protein – biophysical, small-molecule microarray, 635/667 nm fluorescence, primary screen (AID 1142).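 Note: fluorescence read at 667 nm with signal to noise per printed feature.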 The note with it: 635 nm fluorescence, higher = more signal.
Assay [2] in a line: ATP-based viability of Huh7 replicon cells – cell-based, CellTiter-Glo luminescence, basal, 48 h, cytotoxicity control for HCV replication inhibitor project, primary screen (AID 1143).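 Note: Huh7 hepatoma cells carrying a hepatitis C replication reporter with no stimulus; test concentration not given here.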 The note with it: higher = more signal, called active from +8 up or from −8 down.
Assay [3] can be described thus: Pseudomonas biofilm growth suppression – PAO1 strain, BacTiter-Glo luminescence, LB-PBS, primary screen (AID 1144). To be noted: P. aeruginosa PAO1 biofilm, 12 h, higher = more signal.
Assay [4] in a line: basal CRE-LacZ reporter activity in PC12 – cell-based, unstimulated, primary screen (AID 1145). To be noted: no forskolin, luminescence, 4.5 h, higher = more signal, called active from +8 up or from −8 down.
Assay [5] is described as follows: forskolin-driven CRE-LacZ activity in PC12 – cell-based, CRE-LacZ reporter, forskolin-stimulated, primary screen (AID 1146).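 Note: PC12 cells with 6xCRE LacZ reporter stimulated by forskolin 10 µM; beta-galactosidase reporter signal reflecting CREB driven transcription.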 To be noted: luminescence, 4.5 h, higher = more signal, called active from +8 up or from −8 down.
The target in assay [6] is Streptavidin (Streptomyces avidinii) (UniProt P22629). Kind of assay: compounds binding control protein streptavidin – biophysical, small-molecule microarray, 635/667 nm fluorescence, artefact control for SMM compound annotation, primary screen (AID 1147).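 Note: signal reflects streptavidin binding to arrayed compounds as a control protein.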 The note with it: higher = more signal.
Assay [7] in a line: probe aInhba binding on compound microarray – biochemical, small-molecule microarray, 635/667 nm fluorescence, primary screen (AID 1148).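 Note: score merges 667nm spot fluorescence with signal-to-noise for antibody binding to printed compounds.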 The note with it: higher = more signal.
Assay [8] addresses Torsin-1A (Homo sapiens) (UniProt O14656). The experiment in a line: TOR1A wild-type binding on microarray – cell lysate, small-molecule microarray, lysate, 635/667 nm, primary screen (AID 1149). To be noted: COS7 hTOR1A-WT lysate, 635 nm fluorescence, higher = more signal.
Assay [9] shares this target. Kind of assay: torsin A mutant lysate binding on microarrays – cell lysate, small-molecule microarray, COS7 lysate, 635/667 nm fluorescence, primary screen (AID 1150).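 Note: score pools 667 nm emission and signal to noise measuring lysate protein binding.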 The note with it: COS7 hTOR1A mutant lysate, 635 nm fluorescence, higher = more signal.
Assay [10] deals with Sonic hedgehog protein (Shh). Kind of assay: Sonic hedgehog microarray binding compounds – biochemical, small-molecule microarray, 635/667 nm fluorescence, primary screen (AID 1151).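 Note: Shh protein binding to compounds spotted on small-molecule microarray slides; score combines spot fluorescence intensity with signal-to-noise across triplicate slides.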 The note with it: 635 nm fluorescence, higher = more signal.
Assay [11] in a line: optical density shifts of acrAB sulA E. coli – strain DRC41, OD650, 48 h, E. coli filamentation inducer project, primary screen (AID 1152).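 Note: E. coli MC1000 strain DRC41 lacking acrAB efflux pump and sulA.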 The note with it: higher = more signal, called active from +8 up or from −8 down.
The nature of assay [12]: probe aLefty1 binding on compound microarray – biochemical, small-molecule microarray, 635/667 nm fluorescence, primary screen (AID 1153).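 Note: score merges spot fluorescence with signal-to-noise ratio from the scanned slide images.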 The note with it: higher = more signal.
A short description of assay [13]: plasmodial surface anion channel blockers, osmotic lysis – cell-based, P. falciparum Indochina, OD700, 1 h, primary screen (AID 1154). To be noted: P. falciparum Indochina infected RBC osmotic lysis, higher = more signal, called active from +8 up or from −8 down.
Assay [14] in a line: plasmodial surface anion channel blockers, osmotic lysis – cell-based, P. falciparum Indochina, OD700, 2 h, primary screen (AID 1155).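 Note: lysis reports solute entry through the parasite surface anion channel PSAC.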 To be noted: P. falciparum Indochina infected erythrocytes, higher = more signal, called active from +8 up or from −8 down.
Assay [15] can be described thus: changes in parasitized red cell lysis, either direction – P. falciparum Indochina, OD700, 3 h, PSAC antagonist project, primary screen (AID 1156). To be noted: P. falciparum-infected erythrocytes, osmotic lysis, higher = more signal, called active from +8 up or from −8 down.
The nature of assay [16]: plasmodial surface anion channel blockers, osmotic lysis – cell-based, P. falciparum Indochina, OD700, 18 h, primary screen (AID 1157). The note with it: P. falciparum Indochina infected erythrocytes, osmotic lysis OD700, 18 h; higher = more signal, called active from +8 up or from −8 down.
Assay [17] is described as follows: S6 kinase pathway phospho-S6 level changes – cell-based, A549, cytoblot, luminescence, serum-stimulated, primary screen (AID 1158).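 Note: serum-stimulated A549 lung adenocarcinoma cells; signal is phosphorylated S6 detected by cytoblot immunostaining with HRP secondary.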 The note with it: 5 h, higher = more signal.
Assay [18] deals with NADPH oxidase 2 (Homo sapiens) (UniProt P04839). Kind of assay: compounds shifting NOX2 Amplex Red fluorescence – cell-based, HEK293-NOX2, PMA-stimulated, NOX inhibitor project, primary screen (AID 1159). Note: test concentration not given here. To be noted: 45 min, higher = more signal, called active from +8 up or from −8 down.
Assay [19] concerns the target NADPH oxidase 4 (Homo sapiens) (UniProt Q9NPH5). Kind of assay: compounds shifting NOX4 Amplex Red fluorescence – cell-based, HEK293-NOX4, tetracycline-induced, NOX inhibitor project, primary screen (AID 1160). To be noted: HEK293-NOX4, Amplex Red H2O2 fluorescence, 45 min; higher = more signal, called active from +8 up or from −8 down.
Assay [20] deals with NADPH oxidase 5 (Homo sapiens) (UniProt Q96PH1). The experiment in a line: compounds shifting NOX5 Amplex Red fluorescence – cell-based, HEK293-NOX5, NOX inhibitor project, primary screen (AID 1161). To be noted: HEK293-NOX5, ionomycin, 45 min, higher = more signal.

Calls of active or inactive are those of the source. Unless noted, the rule behind the calls is not given here.

Sequence of Streptavidin (Streptomyces avidinii) (P22629 whole entry, looked up): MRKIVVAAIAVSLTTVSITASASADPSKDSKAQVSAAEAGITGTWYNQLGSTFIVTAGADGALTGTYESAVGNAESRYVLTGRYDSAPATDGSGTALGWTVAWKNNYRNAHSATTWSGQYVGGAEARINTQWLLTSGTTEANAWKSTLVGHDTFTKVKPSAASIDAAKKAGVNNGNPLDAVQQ
Sequence of Torsin-1A (Homo sapiens) (O14656 whole entry, looked up): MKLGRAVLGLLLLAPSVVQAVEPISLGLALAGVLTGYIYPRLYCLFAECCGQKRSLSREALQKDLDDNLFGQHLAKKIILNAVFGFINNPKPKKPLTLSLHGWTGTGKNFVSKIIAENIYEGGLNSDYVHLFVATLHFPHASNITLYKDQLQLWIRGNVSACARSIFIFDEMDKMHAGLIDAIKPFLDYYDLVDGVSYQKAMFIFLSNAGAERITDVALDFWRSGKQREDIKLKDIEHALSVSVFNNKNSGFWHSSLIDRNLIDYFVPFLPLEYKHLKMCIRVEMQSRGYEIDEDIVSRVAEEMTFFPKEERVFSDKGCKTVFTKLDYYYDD
Sequence of NADPH oxidase 5 (Homo sapiens) (Q96PH1 whole entry, looked up): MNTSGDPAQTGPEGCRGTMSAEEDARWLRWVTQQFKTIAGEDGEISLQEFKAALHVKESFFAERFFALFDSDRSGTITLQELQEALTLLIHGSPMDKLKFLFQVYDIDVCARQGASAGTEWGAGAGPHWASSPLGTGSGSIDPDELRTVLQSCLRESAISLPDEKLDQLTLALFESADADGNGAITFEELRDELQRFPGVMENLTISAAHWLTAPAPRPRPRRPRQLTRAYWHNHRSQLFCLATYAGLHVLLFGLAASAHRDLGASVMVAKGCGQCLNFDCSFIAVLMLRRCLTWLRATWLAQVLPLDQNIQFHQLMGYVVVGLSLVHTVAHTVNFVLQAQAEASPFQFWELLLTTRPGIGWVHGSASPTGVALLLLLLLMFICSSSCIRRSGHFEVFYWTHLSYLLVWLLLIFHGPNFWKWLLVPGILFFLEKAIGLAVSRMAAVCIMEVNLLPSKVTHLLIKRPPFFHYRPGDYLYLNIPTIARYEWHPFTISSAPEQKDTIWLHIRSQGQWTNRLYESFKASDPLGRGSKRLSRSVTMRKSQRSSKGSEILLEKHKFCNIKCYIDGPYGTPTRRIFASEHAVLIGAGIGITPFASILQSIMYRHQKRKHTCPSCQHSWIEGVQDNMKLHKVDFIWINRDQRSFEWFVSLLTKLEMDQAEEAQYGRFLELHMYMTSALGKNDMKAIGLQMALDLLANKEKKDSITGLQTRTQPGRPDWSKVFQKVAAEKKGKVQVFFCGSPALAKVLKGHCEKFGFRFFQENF
Sequence of NADPH oxidase 2 (Homo sapiens) (P04839 whole entry, looked up): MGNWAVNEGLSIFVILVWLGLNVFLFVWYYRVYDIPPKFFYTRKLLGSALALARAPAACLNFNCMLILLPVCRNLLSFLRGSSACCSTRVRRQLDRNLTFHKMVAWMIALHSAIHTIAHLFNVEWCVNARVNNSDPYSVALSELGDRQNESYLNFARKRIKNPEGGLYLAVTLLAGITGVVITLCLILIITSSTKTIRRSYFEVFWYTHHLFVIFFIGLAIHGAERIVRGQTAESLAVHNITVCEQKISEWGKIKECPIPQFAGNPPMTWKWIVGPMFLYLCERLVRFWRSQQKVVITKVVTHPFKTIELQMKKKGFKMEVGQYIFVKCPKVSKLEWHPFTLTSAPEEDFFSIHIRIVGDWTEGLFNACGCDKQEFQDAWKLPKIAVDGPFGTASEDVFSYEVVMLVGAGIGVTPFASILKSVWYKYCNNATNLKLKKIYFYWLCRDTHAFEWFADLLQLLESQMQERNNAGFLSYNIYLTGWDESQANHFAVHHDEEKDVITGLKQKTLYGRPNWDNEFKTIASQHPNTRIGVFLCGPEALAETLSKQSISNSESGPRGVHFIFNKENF
Sequence of NADPH oxidase 4 (Homo sapiens) (Q9NPH5 whole entry, looked up): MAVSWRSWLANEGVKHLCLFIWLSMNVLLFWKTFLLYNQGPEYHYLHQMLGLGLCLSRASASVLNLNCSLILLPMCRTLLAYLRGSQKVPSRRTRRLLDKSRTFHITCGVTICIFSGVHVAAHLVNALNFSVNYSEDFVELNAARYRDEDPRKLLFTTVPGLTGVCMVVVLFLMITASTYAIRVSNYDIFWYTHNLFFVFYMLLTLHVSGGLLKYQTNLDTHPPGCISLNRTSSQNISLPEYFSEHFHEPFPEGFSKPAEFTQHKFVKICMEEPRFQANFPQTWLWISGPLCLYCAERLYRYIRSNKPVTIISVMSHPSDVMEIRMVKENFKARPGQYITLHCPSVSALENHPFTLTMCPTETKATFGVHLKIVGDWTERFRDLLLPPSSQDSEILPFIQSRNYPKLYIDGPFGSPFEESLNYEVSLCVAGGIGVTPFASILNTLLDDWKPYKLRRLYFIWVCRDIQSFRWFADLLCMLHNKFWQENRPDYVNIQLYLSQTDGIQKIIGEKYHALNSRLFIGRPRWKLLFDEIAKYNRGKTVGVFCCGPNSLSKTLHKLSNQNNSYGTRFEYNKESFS

For `COC(=O)C1=C(C)N(Cc2ccccc2)[C@]23O[C@](C(=O)OC)(C(=O)N2[C@@H]1c1ccccc1)[C@H]1CCOC(=O)[C@H]13`, the composite z-score in assay [1] was 0.313; in [6], 0.0391; in assay [7], -0.0118; with Torsin-1A (Homo sapiens) [8], 0.252; in the assay with Torsin-1A (Homo sapiens) [9] it was 0.22; in assay [10], 1.05. Further, the composite z-score in assay [12] was -0.0984. For the same molecule, the z-score in assay [2] was -0.147 (inactive); in [3], -1.02 (inactive); in assay [4], 0.286 (inactive); in assay [5], -0.213 (inactive); in assay [11], -0.238 (inactive); in assay [13], 0.951 (inactive). Also, the z-score in assay [14] is -0.0468 (inactive); in assay [15] it was 1.3 (inactive); in [16], 0.443 (inactive); in assay [17], -0.537; in assay [18] it was 0.902 (inactive); in assay [19], 0.805 (inactive). Further, the z-score in [20] amounted to 1.06.
With `N#Cc1ccc(NN2C(C(O)c3cc(C(F)(F)F)cc(C(F)(F)F)c3)C=CC3C(=O)N(c4ccccc4)C(=O)C32)cc1` (stereo not given), the composite z-score in assay [1] is 0.261; in assay [6], 1.39; in assay [7] it was 0.231; with Torsin-1A (Homo sapiens) [8], 1.43; with Torsin-1A (Homo sapiens) [9], 1.06; in [10] it was -0.0099. This molecule showed a composite z-score in assay [12] of 0.0971. In addition, the z-score in assay [2] was -2.24 (inactive); in assay [3] it was -0.875 (inactive); in [4], 0.822 (inactive); in [5] it was -0.389 (inactive); in assay [11], -1.54 (inactive); in [13] it was 4.78 (inactive). Moreover, the z-score in assay [14] is 2.32 (inactive); in assay [15], -3.13 (inactive); in assay [16], 1.54 (inactive); in [17] it was -1.07; in [18], -1.19 (inactive); in [19] it was -3.23 (inactive). For the same molecule, the z-score in [20] was -1.4.
For the molecule `O=C1[C@H]2[C@H]3[C@H](O)[C@H](O)CC(=NOCc4ccccc4)[C@@H]3CC[C@H]2C(=O)N1Cc1ccccc1`, the composite z-score in [1] was -0.0408; in [6], 0.336; in assay [7], -0.128; in the assay with Torsin-1A (Homo sapiens) [8], -0.0549; with Torsin-1A (Homo sapiens) [9], 0.282; in assay [10], 0.84. This molecule came in with a composite z-score in [12] of -0.147. The z-score was 0.0627 (inactive) in assay [2]; 0.76 (inactive) in assay [3]; 0.155 (inactive) in [4]; 0.663 (inactive) in [5]; 0.569 (inactive) in assay [11]; 0.124 (inactive) in assay [13]. Moreover, the z-score was 0.321 (inactive) in [14]; 0.0319 (inactive) in assay [15]; 0.627 (inactive) in assay [16]; -0.618 in assay [17]; -0.85 (inactive) in [18]; 0.433 (inactive) in [19]. In assay [20], the z-score was determined as 0.326.
Consider `CC(C)[C@H](NC(=O)OC(C)(C)C)[C@@H](O)CC(=O)OC(C)(C)C`, for which the composite z-score is -0.417 in assay [1]; -0.14 in assay [6]; -0.152 in [7]; -0.781 with Torsin-1A (Homo sapiens) [8]; -0.448 with Torsin-1A (Homo sapiens) [9]; -0.463 in [10]. The same molecule registered a composite z-score in assay [12] of -0.0197. Besides, the z-score in assay [2] was -0.49 (inactive); in [3], -0.896 (inactive); in assay [4] it was 0.293 (inactive); in assay [5], 0.337 (inactive); in assay [11], -0.703 (inactive); in assay [13] it was 0.775 (inactive). Further, the z-score is 0.269 (inactive) in [14]; 0.835 (inactive) in [15]; 0.128 (inactive) in assay [16]; 0.242 in assay [17]; 1.33 (inactive) in [18]; -1.02 (inactive) in assay [19]. For the same molecule, in assay [20], the z-score was 1.04.
Regarding `COC(=O)C1=C(C)[C@@H](O)[C@@H](C)[C@H](c2c(OC)c(OC)c(C)c(OC)c2OC)O1`, the composite z-score is 0.0023 in assay [1]; 0.479 in [6]; -0.218 in assay [7]; 0.14 in the assay with Torsin-1A (Homo sapiens) [8]; 0.553 in the assay with Torsin-1A (Homo sapiens) [9]; 0.535 in [10]. In assay [12], this molecule returned a composite z-score of -0.356. Moreover, the z-score was -0.0219 (inactive) in assay [2]; 0.148 (inactive) in assay [3]; 2.18 (inactive) in assay [4]; 0.0745 (inactive) in assay [5]; -0.472 (inactive) in assay [11]; 0.211 (inactive) in [13]. In addition, the z-score is 0.589 (inactive) in [14]; 0.336 (inactive) in assay [15]; 0.1 (inactive) in [16]; -0.468 in assay [17]; -0.101 (inactive) in assay [18]; -0.0181 (inactive) in [19]. Further, the z-score in [20] amounted to 0.536.
Take `CCc1cccc(NC(=O)O[C@H]2[C@H](OC(=O)Nc3ccc4c(c3)OCO4)[C@@H](OC(=O)Nc3ccc4c(c3)OCO4)[C@@H](OC)O[C@@H]2CO)c1`: the composite z-score in [1] was 0.546; in assay [6] it was 1.28; in [7] it was 0.0073; in the assay with Torsin-1A (Homo sapiens) [8] it was 1.14; in the assay with Torsin-1A (Homo sapiens) [9], 0.731; in [10], 1.76. The composite z-score in assay [12] stood at 1.01. Besides, the z-score in [2] is -3.35 (inactive); in assay [3], -1.21 (inactive); in assay [4] it was 0.101 (inactive); in [5], -0.684 (inactive); in assay [11], 0.861 (inactive); in [13] it was 7.56 (inactive). Moreover, the z-score in assay [14] is 1.22 (inactive); in assay [15], 1.37 (inactive); in assay [16], 0.495 (inactive); in [17] it was 0.19; in assay [18] it was -3.12 (inactive); in assay [19] it was -0.812 (inactive). In addition, the z-score in [20] was -1.87.
Take `CC(CCC(=O)OC[C@H]1O[C@H](C#Cc2ccccc2)C=C[C@@H]1Oc1ccc(C)cc1)=NOC[C@@H](O)[C@H]1O[C@@H]2OC(C)(C)O[C@@H]2[C@H]1O`: the composite z-score in assay [1] is -0.598; in [6], -0.564; in [7], -0.178; with Torsin-1A (Homo sapiens) [8], -0.526; with Torsin-1A (Homo sapiens) [9] it was -0.617; in assay [10], -0.108. Further, the composite z-score in assay [12] is -0.193. The z-score in assay [2] was -0.416 (inactive); in [3], -0.025 (inactive); in [4], 0.099 (inactive); in [5], 0.0046 (inactive); in [11] it was 0.715 (inactive); in assay [13] it was 14.2 (active). Also, the z-score in assay [14] is 1.9 (inactive); in [15], 0.0766 (inactive); in assay [16], 1.05 (inactive); in assay [17], 0.078; in assay [18] it was -1.55 (inactive); in assay [19] it was -0.00198 (inactive). Also, in assay [20], the z-score is -1.2.
On to `COc1cccc([C@@H]2Oc3ccc(Br)cc3C(=O)[C@H]2O)c1`, for which the composite z-score in assay [1] is 0.134; in assay [6], 0.286; in [7], -0.089; with Torsin-1A (Homo sapiens) [8], 0.561; with Torsin-1A (Homo sapiens) [9], 1.1; in assay [10] it was 0.936. The same molecule had a composite z-score in [12] of -0.0464. For the same molecule, the z-score in assay [2] was -3.91 (inactive); in [3], -0.591 (inactive); in assay [4], 4.08 (inactive); in assay [5] it was 0.136 (inactive); in [11], 0.91 (inactive); in assay [13], 20 (active). Further, the z-score was 3.35 (inactive) in [14]; -0.0836 (inactive) in assay [15]; 0.592 (inactive) in assay [16]; -0.256 in [17]; 0.658 (inactive) in assay [18]; -1.89 (inactive) in [19]. In [20], the z-score is -0.879.

Source of the values: PubChem BioAssay.
